Test results published in PubChem BioAssay (EPA / NIEHS).
Calls of active or inactive are those of the source. Rule for the calls: active = hit-call score of the fitted dose curve at least 0.9, where 1 is the maximum; inactive = score below 0.9.

Columns and labels:
[1] = read-out: Vascular cell adhesion molecule 1 (VCAM1), VCAM1 (gene 7412); experiment: BSK_CASM3C_VCAM1: BioMAP Diversity Plus: CASM3C Assay for Vascular cell adhesion molecule 1 (VCAM1) Biomarker Activity (AID 2283055); details: primary human coronary artery smooth muscle cells; actives raise or lower the signal;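 note: VCAM-1 protein level quantified by ELISA on the cells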
[2] = read-out: Collagen III, COL3A1 (gene 1281); experiment: BSK_hDFCGF_CollagenIII: BioMAP Diversity Plus: hDFCGF Assay for Collagen III Biomarker Activity (AID 2283056); details: primary human foreskin fibroblasts; actives raise or lower the signal
Outline: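 hDFCGF primary human dermal fibroblasts; 24 h chemical exposure; collagen III by ELISA; bidirectional curve fit vs DMSO baseline (gain or loss of signal).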

[3] = read-out: Epidermal growth factor receptor (EGFR), EGFR (gene 1956); experiment: BSK_hDFCGF_EGFR: BioMAP Diversity Plus: hDFCGF Assay for Epidermal growth factor receptor (EGFR) Biomarker Activity (AID 2283057); details: primary human foreskin fibroblasts; actives raise or lower the signal
Outline: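 Primary human foreskin fibroblasts were exposed to compound for 24 h, after which cell-surface EGFR was quantified by ELISA. Activity was fitted bidirectionally against the DMSO negative control as baseline.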

[4] = read-out: Interleukin-8 (IL8), CXCL8 (gene 3576); experiment: BSK_hDFCGF_IL8: BioMAP Diversity Plus: hDFCGF Assay for Interleukin-8 (IL8) Biomarker Activity (AID 2283058); details: primary human foreskin fibroblasts; actives raise or lower the signal
Outline: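 ELISA read-out of IL-8 from primary human foreskin fibroblast cultures taken 24 h after dosing; values are bidirectional fits relative to DMSO vehicle.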

[5] = BSK_hDFCGF_Proliferation: Cell Proliferation Assessment in the BioMAP Diversity Plus: hDFCGF Assay (AID 2283059); details: primary human foreskin fibroblasts;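 note: curves fitted for both rise and fall of signal versus DMSO baseline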
Outline: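 Total protein read at 560 nm after 0.1% SRB staining of TCA-fixed human skin fibroblasts, […]. Activity is fitted in both directions relative to DMSO as baseline.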

[6] = read-out: Macrophage colony-stimulating factor (MCSF), CSF1 (gene 1435); experiment: BSK_hDFCGF_MCSF: BioMAP Diversity Plus: hDFCGF Assay for Macrophage colony-stimulating factor (MCSF) Biomarker Activity (AID 2283060); details: primary human foreskin fibroblasts; actives raise or lower the signal
Outline: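 ELISA read-out of M-CSF in human dermal foreskin fibroblast cultures, 24 h after chemical dosing; gain or loss of signal fitted bidirectionally relative to DMSO baseline.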

[7] = BSK_hDFCGF_SRB: Viability Assessment in the BioMAP Diversity Plus: hDFCGF Assay (AID 2283061); details: primary human foreskin fibroblasts;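 note: cells exposed to compound for 24 h before the read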
Outline: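 Primary human foreskin fibroblasts; 24 h post-dose; fixed 10% TCA, stained 0.1% SRB, A560 read; total protein as overt cytotoxicity measure; curves fit bidirectionally vs DMSO control.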

[8] = read-out: TIMP metallopeptidase inhibitor 1 (TIMP1), TIMP1 (gene 7076); experiment: BSK_hDFCGF_TIMP1: BioMAP Diversity Plus: hDFCGF Assay for TIMP metallopeptidase inhibitor 1 (TIMP1) Biomarker Activity (AID 2283062); details: primary human foreskin fibroblasts; actives raise or lower the signal
Outline: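 ELISA readout of TIMP-1 from human dermal foreskin fibroblast cultures 24 h post-dosing. Curves were fitted in both directions against DMSO baseline, with SRB total-protein staining in parallel cultures as a cytotoxicity check.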

[9] = read-out: Monokine induced gamma interferon (MIG), CXCL9 (gene 4283); experiment: BSK_hDFCGF_MIG: BioMAP Diversity Plus: hDFCGF Assay for Monokine induced gamma interferon (MIG) Biomarker Activity (AID 2283063); details: primary human foreskin fibroblasts; actives raise or lower the signal
Outline: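 Fibroblasts (human foreskin, primary) dosed, 24 h, MIG by ELISA; fit bidirectional vs DMSO.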

[10] = read-out: Matrix Metallopeptidase 1 (MMP1), MMP1 (gene 4312); experiment: BSK_hDFCGF_MMP1: BioMAP Diversity Plus: hDFCGF Assay for Matrix Metallopeptidase 1 (MMP1) Biomarker Activity (AID 2283064); details: primary human foreskin fibroblasts; actives raise or lower the signal
Outline: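 Primary human foreskin fibroblasts exposed to chemicals for 24 h; MMP1 measured by ELISA. Cytotoxicity tracked by SRB staining in parallel cultures; bidirectional fit relative to DMSO.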

Measured: outcome

CCCCCCCCCCCCc1ccccc1
inactive: all assays above

COCCOCCOCCOC
inactive: all assays above

O=C(O)CC(O)C(=O)O (stereo not given)
inactive: all assays above

COC(=O)c1ccccc1O
inactive: all assays above

CC(C)=CCC/C(C)=C/CO
inactive: all assays above
